Experimental data from PubChem BioAssay (NCI).
This is part of a sample that, as a whole, favours compounds with a hit. Of some 83,000 tested, about 20% had one in any assay.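 Compound tested at a single concentration for 48 hours in 96-well plates; a percent growth value below 10 was scored as active.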 Values without a mark were called inactive. The source made the active and inactive calls.

Tested on: SR leukemia
Test: NCI-60 one-dose screen, 48 h (100 = growth as untreated, 0 = no growth, -100 = all killed)
Conditions: 10 µM unless noted
Method: Growth inhibition of the SR human tumor cell line is measured as a screen for anti-cancer activity. Cells are grown in 96 well plates and exposed to the test compound for 48 hours. Compounds are tested at a single concentration, which is 10^-5 M for most compounds. The reported endpoint is percent growth (GI% or GIPRCNT), where numbers from 0 - 100% represent growth inhibition, and numbers from -100% - 0 represent cell death. For example, a value of 40 represents 60% growth inhibition. A value of 0 means no net growth occurred over the course of the experiment. A value of -40 indicates 40% of cells at the beginning of the experiment died by the end of the experiment. A value of -100 means all cells are dead at the end of the experiment.
NCI-60 Human Tumor Cell Lines Screen was performed using the standard one-dose NCI protocol, which is described in more detail at https://dtp.cancer.gov/discovery_development/nci-60/default.htm.
Compounds with GIPRCNT values below 10 were considered active. Activity score was based on GIPRCNT using the following formula: […]
Score is 0 for GIPRCNT values of 100 or above, 50 for GIPRCNT values of 0, and 100 for GIPRCNT values of -100.

| Compound | growth |
| --- | --- |
| O=c1[nH]nc(-c2ccc(Cl)cc2)cc1Cc1cccc([N+](=O)[O-])c1 | -44.9% (active) |
| COc1ccc(C(O)c2cc3c(N)c(C(=O)Nc4ccc(Br)cc4)sc3nc2C)cc1 (stereo not given) | -8% (active) |
| O=CNc1cc(Cl)cc(Cl)c1 | 90.3% |
| COc1cc2nc(-c3ccc(C(F)(F)F)cc3)cc(OCCN3CCC(O)CC3)c2cc1OC | 35.4% |
| C#CCn1cc(C=C2C(=O)NC(=S)NC2=O)c2cc(Cl)ccc21 | 4.92% (active) |
| CCCCCOc1ccc(/C=N/Nc2cc(C)nc3ccc(Br)cc23)cc1 | -9.53% (active) |
| CN1C(=O)N(C)C2NC(N/N=C/c3ccccc3)=NC21 (stereo not given) | 117% |
| CCOc1ccc(/C=N/Nc2cc(C)nc3ccc(Cl)cc23)cc1 | -9.13% (active) |
| Cn1c(COC(=O)N2CCCCC2)nc2c(N3CCOCC3)nc(-c3ccccc3)nc21 | 0.966% (active) |
| Nc1nc(N)nc(NCc2ccccc2)n1 | 89% |
| CC1(c2ccccc2)NC(=O)N(CC(=O)Nc2cccc(I)c2)C1=O (stereo not given) | 71.1% |
| NC(=O)c1ncn(C2OC(CO)C(O)C2O)n1 (stereo not given) | 73.2% |
| Cc1ccccc1CNc1ccc(N2CCOCC2)cc1 | 86.3% |
| CS(=O)(=O)Nc1cc(-c2ccc3ncnc(Nc4ccc5[nH]ncc5c4)c3c2)cnc1Cl | 63.2% |
| Cc1ccc(Nc2cc(=S)nc(N)[nH]2)cc1C | 97.5% |
| Nc1c(C(=O)Nc2ccc(Cl)cc2)cc(-c2nc3ccccc3s2)c(=O)n1NS(=O)(=O)c1ccc(Cl)cc1 | 95.2% |
| O=C(O)CCCCCCCCCCCCCCC(=O)O | 101% |
| CC(C)(C)CC(C)(C)Nc1c(-c2ccc3c(c2)OCO3)nc2cnccn12 | 73.1% |
| CCSc1ccc2c(c1)N(CCCN1CCN(C)CC1)c1ccccc1S2 | -15% (active) |
| CCc1nc(C)cn1C(=O)OCc1nc2nc(Cl)nc(N3CCOCC3)c2[nH]1 | -16.1% (active) |

| Compound | growth |
| --- | --- |
| COc1ccc(C(O)c2cc3c(N)c(C(=O)Nc4ccc(Cl)cc4)sc3nc2C)cc1 (stereo not given) | -9.53% (active) |
| Nc1ncc(C#Cc2cncc(NC(=O)c3cccc(C(F)(F)F)c3)c2)c2cccnc12 | 37.7% |
| CCCC1C(C(=O)OCC)=C(N)Oc2cc(O)ccc21 (stereo not given) | 90.1% |
| COc1cc2oc(-c3cccc(C(=O)Nc4ccc(Cl)cc4)c3)cc(=O)c2c(OC)c1OC | 8.67% (active) |
| CC(C)(C#N)N1CCN(c2ccccc2Cl)CC1 | 101% |
| CC1(C)CC[C@]2(C(=O)NCC#CCN3CCOCC3)CC[C@]3(C)C(=CC[C@@H]4[C@@]5(C)Cc6c([nH]c7ccccc67)C(C)(C)[C@@H]5CC[C@]43C)[C@@H]2C1 | 90.9% |
| O=C(Nc1ccc2cc3ccc(NC(=O)N4CCCCCC4)cc3nc2c1)N1CCCCCC1 | 8.09% (active) |
| Cc1nn(-c2ccccc2)c(N2CCOCC2)c1/C=N/N=c1\sc2ccccc2n1C | 36.7% |
| COc1ccc(C(=O)c2cc(C)c(OC)c(C)c2)c(OC)c1N(C(=O)C(Cl)Cl)C(=O)C(Cl)Cl | 20.7% |
| COc1cc2nc(-c3ccc(C(F)(F)F)cc3)cc(OCCN3CCCC3)c2cc1OC | 29.9% |
| COc1cccc2c1C(=O)c1c(O)c3c(c(O)c1C2=O)C[C@@](O)(C(=O)CO)C[C@@H]3O[C@H]1C[C@H](N)[C@@H](O)[C@H](C)O1 | -2.27% (active) |
| COc1cc(C2CC(c3cccc(Nc4ccncc4)c3)=NN2C(C)=O)cc(OC)c1OC (stereo not given) | 27.3% |
| O=C(OCc1nc2nc(Cl)nc(N3CCOCC3)c2[nH]1)n1ccnc1 | -14.2% (active) |
| COc1ccc(-c2nc(SCCC(C)C)nc(N/N=C(/C)c3ccc(C)cc3)c2C#N)cc1 | 91.2% |
| COc1ccc(C2CC(c3cccc(Nc4ccncc4)c3)=NN2c2cc(Cl)cc(Cl)c2)cc1 (stereo not given) | 2.77% (active) |
| Cc1nc2sc(C(=O)Nc3ccccc3)c(N)c2cc1C(=O)c1ccc(C(F)(F)F)cc1 | 81.9% |
| Cc1ccc(O)c(C(=O)O)c1 | 101% |
| CCN1C(=O)N(CC)C2C1NN=c1s/c(=C3\C(=O)Nc4ccccc43)c(=O)n12 (stereo not given) | 18.4% |
| O=C(Nc1ccc(F)cc1)c1c(NC(=O)C(F)(F)F)sc2c1CCCCC2 | 2.35% (active) |
| Cn1c(COC(=O)NCCn2ccnc2)nc2c(N3CCOCC3)nc(-c3ccccc3)nc21 | 1.63% (active) |
